Assay results from PubChem BioAssay.

System: Noggin (protein binding on small-molecule microarray)
Test: small molecules binding Noggin protein – biochemical, 635/667 nm fluorescence, primary screen (AID 1095);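 also: score merges 667 nm feature fluorescence with signal to noise over triplicate slides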
Settings: 635 nm fluorescence, higher = more signal

SMILES	composite z-score
CN(C)C(=O)[C@]1(CCC(=O)OC(C)(C)C)N=C(c2ccc(OCCCO)cc2)O[C@@H]1c1ccccc1CN=[N+]=[N-]	0.717
Cc1ccccc1C(O)C1C=CC2C(=O)NC(=O)C2N1Nc1ccccn1 (stereo not given)	0.232
COCCOC(=O)N1C(=O)[C@@]2(c3ccccc31)[C@H](C(=O)NC[C@H](O)c1ccccc1)[C@H]1C(=O)O[C@H](c3ccccc3)[C@H](c3ccccc3)N1[C@@H]2c1ccc(O)cc1	0.915
CC1CC/C=C\[C@H]2OC34C=CCN(C(C)C)C(=O)[C@H]3N(CCO)C(=O)[C@@H]4C2C(=O)O1 (stereo not given in full)	-1.87
CCOC(=O)C=Cc1cccc(C)c1O	-0.452
CCCCCCCCCCC(O)C1C=CC2C(=O)N(c3ccccc3)C(=O)C2N1Nc1ccc(C#N)cc1 (stereo not given)	0.0931
COCC(=C=CC[C@H](O)c1ccc(CO)o1)CCO	1.04

Molecular target: Neurogenic locus notch homolog protein 3 (Homo sapiens) (UniProt Q9UM47)
Test: small molecules binding NOTCH3 protein – biochemical, 635/667 nm fluorescence, primary screen (AID 1096)
Settings: small-molecule microarray, 635 nm fluorescence, higher = more signal

Neurogenic locus notch homolog protein 3 (Homo sapiens), sequence (Q9UM47 whole entry, looked up): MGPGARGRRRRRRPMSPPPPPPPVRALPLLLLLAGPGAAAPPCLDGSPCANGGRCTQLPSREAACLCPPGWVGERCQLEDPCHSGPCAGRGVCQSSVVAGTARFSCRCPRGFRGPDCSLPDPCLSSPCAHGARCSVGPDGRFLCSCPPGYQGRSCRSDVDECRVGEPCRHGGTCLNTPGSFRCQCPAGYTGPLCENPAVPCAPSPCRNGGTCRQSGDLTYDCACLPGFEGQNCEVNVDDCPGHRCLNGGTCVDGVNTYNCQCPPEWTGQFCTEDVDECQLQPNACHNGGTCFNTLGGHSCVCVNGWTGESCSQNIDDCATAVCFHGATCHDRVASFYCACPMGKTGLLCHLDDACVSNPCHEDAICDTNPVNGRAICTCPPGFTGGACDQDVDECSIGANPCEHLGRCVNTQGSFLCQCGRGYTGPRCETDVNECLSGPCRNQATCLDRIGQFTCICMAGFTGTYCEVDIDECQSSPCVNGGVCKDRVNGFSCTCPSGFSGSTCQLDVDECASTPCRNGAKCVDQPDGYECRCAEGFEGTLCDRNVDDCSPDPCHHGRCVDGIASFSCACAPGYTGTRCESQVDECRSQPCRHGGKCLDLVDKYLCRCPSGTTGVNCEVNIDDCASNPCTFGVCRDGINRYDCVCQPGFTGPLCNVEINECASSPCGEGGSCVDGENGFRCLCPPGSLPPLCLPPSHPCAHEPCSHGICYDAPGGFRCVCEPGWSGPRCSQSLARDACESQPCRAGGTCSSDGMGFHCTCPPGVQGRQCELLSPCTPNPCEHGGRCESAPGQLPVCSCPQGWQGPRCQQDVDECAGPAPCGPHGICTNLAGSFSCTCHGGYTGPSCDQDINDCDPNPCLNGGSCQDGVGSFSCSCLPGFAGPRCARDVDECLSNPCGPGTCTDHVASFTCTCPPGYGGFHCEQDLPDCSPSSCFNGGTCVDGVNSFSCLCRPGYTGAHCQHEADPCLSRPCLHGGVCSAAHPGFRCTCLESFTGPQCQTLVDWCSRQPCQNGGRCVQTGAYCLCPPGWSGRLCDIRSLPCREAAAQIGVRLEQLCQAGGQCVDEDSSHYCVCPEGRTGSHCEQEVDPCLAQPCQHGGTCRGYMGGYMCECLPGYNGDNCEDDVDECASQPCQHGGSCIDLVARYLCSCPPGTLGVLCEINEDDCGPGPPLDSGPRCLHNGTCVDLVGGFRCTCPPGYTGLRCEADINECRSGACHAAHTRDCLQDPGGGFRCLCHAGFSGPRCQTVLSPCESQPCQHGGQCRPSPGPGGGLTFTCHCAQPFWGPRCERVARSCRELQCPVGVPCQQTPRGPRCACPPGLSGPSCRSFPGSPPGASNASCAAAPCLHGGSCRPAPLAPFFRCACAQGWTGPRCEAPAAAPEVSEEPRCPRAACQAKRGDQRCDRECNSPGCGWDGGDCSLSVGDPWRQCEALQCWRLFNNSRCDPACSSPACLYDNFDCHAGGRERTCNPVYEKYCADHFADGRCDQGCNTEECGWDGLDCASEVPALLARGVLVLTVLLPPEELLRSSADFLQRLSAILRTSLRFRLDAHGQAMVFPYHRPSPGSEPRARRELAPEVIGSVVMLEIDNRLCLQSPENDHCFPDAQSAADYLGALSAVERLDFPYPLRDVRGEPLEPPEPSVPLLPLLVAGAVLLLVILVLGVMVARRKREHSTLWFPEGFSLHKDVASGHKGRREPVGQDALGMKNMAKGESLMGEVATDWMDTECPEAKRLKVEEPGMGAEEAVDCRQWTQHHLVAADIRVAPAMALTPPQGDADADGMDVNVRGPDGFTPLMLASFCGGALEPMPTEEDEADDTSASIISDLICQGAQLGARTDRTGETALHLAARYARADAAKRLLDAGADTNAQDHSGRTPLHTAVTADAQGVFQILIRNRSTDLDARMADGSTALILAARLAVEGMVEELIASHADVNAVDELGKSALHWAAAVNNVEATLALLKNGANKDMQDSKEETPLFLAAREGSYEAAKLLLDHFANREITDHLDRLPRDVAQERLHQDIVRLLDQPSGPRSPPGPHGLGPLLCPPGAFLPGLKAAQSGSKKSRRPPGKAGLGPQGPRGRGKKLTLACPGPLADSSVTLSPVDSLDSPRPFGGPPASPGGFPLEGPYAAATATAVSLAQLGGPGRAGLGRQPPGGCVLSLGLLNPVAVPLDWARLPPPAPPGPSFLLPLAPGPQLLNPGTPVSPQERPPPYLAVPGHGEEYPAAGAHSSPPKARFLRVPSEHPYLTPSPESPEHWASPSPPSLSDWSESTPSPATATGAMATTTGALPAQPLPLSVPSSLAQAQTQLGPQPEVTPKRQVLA

SMILES	composite z-score
CCCC1(C(=O)OC)C=C2C(=C(C)C(=O)C2C)CN1 (stereo not given)	-0.0768
NCCCCCNC(=O)[C@@H]1C[C@@H]2C(=O)N[C@@H](CCCCN)C(=O)N2[C@@H]1c1ccc(O)cc1	0.881
CCCN1C(=O)[C@]2(Cc3ccccc31)N=C(c1ccc(OCCCO)cc1)O[C@@H]2c1ccccc1	1.03
CCN(CC)c1ccc(N2CC=CC34O[C@@H]5/C=C\CCCOC(=O)C5[C@H]3C(=O)N(C(C)CO)[C@@H]4C2=O)cc1 (stereo not given in full)	0.204
NC(=O)[C@H]1[C@@H]2C(=O)O[C@@H](c3ccccc3)[C@@H](c3ccccc3)N2[C@@H](c2ccc(OCCO)cc2)[C@]12C(=O)Nc1ccc(C#CCCO)cc12	0.164
CC(C)C(CO)N1C(=O)[C@@H]2[C@H]3C(=O)OCC=C[C@H]3OC23C=CCN(c2ccc(Cl)cc2)C(=O)[C@@H]13 (stereo not given in full)	-0.271
C=CCNC(=O)[C@@H]1[C@H]2C(=O)O[C@H](c3ccccc3)[C@H](c3ccccc3)N2[C@H](c2ccccc2OCCO)[C@@]12C(=O)Nc1ccc(C#CCC(C(=O)OC)C(=O)OC)cc12	1.07
COc1ccc(C#Cc2ccc3c(c2)[C@]2(C(=O)N3)[C@H](C(=O)O)[C@H]3C(=O)O[C@H](c4ccccc4)[C@H](c4ccccc4)N3[C@@H]2c2ccc(O)cc2)cc1	-0.468
CCCC[C@@H](O)C1=C(COC)C[C@H]2C(=O)N(Cc3ccccc3)C(=O)[C@H]2[C@H]1CO	0.788
COC(=O)[C@@]1(Cc2ccc(F)cc2)[C@H]2c3cc(C(=O)N4CCCC4)n(Cc4ccc(C)c(F)c4F)c3C[C@H]2CN1C(=O)c1ccccc1	-0.338
C=CCNC(=O)[C@@H]1[C@H]2C(=O)O[C@H](c3ccccc3)[C@H](c3ccccc3)N2[C@H](c2ccc(O)cc2)[C@@]12C(=O)N(C(=O)OCCOC)c1ccc(C#CC3=CCCCC3)cc12	1.09
C#Cc1cc2ccccc2oc1=O	-1.32
COc1cc(NN2C(C(O)c3cc(OC)c(OC)c(OC)c3)C=CC3C(=O)N(C)C(=O)C32)cc(OC)c1OC (stereo not given)	1.06
CO[C@H]1O[C@H](CO)[C@@H](OC(=O)Nc2ccccc2)[C@H](OC(=O)c2cc3ccccc3[nH]2)[C@H]1OC(=O)c1cc2ccccc2[nH]1	0.196
CCOC(=O)C[C@H]1[C@H](OC(=O)Cc2ccc3c(c2)OCO3)[C@@H](NC(=O)c2ccc3ccccc3n2)c2cc(OCCCO)ccc2N1C(=O)c1ccc2ccccc2n1	0.497
COc1ccc(C#Cc2ccc3c(c2)[C@]2(C(=O)N3)[C@H](c3ccc(OCCO)cc3)N3[C@H](c4ccccc4)[C@H](c4ccccc4)OC(=O)[C@H]3[C@@H]2C(=O)NC[C@H](O)c2ccccc2)cc1	1.08
NCCCCCNC(=O)[C@H]1C[C@H]2C(=O)N3CCC[C@H]3C(=O)N2[C@H]1c1cccc(OCCO)c1	0.0389
CO[C@H]1O[C@H](CO)[C@@H](OC(=O)Nc2ccc(Br)cc2)[C@@H]2OC(=O)[C@@H](Cc3ccccc3)C/C=C/C[C@H](Cc3ccccc3)C(=O)O[C@@H]12	0.464
CCOC(=O)[C@@H]1CCCCN1C(=O)C(=O)OC	0.717
O=C(Cc1ccccc1)[C@H]1C2C=CCCC(c3ccccc3)=C2CN1Cc1ccccc1 (stereo not given in full)	-0.433
CCOC(=O)C[C@H]1[C@H](OC(=O)Cc2ccc3c(c2)OCO3)[C@@H](NC(=O)C2CCCCC2)c2cc(OCCCO)ccc2N1C(=O)c1ccccc1	0.255
C=C[C@H](C)[C@H](OC(=O)Nc1ccc(SC)cc1)c1ccc(OCCO)cc1	0.862
CCCCC(CC)C(O)C1C=CC2C(=O)N(c3ccccc3)C(=O)C2N1Nc1ccccc1F (stereo not given)	0.822
